Screening data (PubChem)
A selection: hits, their analogues and other compounds. The true share with any hit is near 1.7%.
GLP1R ag – GLP-1 receptor (human) agonism; P43220; 380,000 compounds, 0.007% hits; HEK293 GLP-1R CRE-luciferase, luminescence, 4-6 h; cells express a hypersensitive GLP-1R form; Potency, µM (series often up to 45.6 µM), without a hit: at the highest dose activation, most hits filed as activators; also: % of control where 0% means no effect
Target sequence (P43220 whole entry, looked up): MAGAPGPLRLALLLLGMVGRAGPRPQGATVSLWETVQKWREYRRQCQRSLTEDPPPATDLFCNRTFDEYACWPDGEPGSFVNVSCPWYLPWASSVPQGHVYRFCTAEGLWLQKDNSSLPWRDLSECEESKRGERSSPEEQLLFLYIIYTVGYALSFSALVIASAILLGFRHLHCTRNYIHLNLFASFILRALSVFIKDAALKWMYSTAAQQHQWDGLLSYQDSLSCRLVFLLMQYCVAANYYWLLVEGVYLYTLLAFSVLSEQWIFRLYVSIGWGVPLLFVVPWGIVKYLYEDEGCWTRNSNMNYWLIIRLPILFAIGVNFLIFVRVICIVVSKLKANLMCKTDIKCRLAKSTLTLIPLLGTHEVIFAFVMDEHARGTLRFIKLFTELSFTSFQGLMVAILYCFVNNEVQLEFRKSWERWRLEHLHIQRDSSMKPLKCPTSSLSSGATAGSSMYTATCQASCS
HEK293 tox – cytotoxic in the GLP-1 receptor inverse agonist counter-screen | HEK293 cAMP-luciferase reporter cells, luminescence, 24 h | 410,000 compounds, 0.13% hits | AID 624418 | Potency, µM (titrated, usually from 38.3 µM), without a hit: at the top dose activity change, negative = inhibition, actives largely listed as inhibitors;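 also: loss of luciferase light is scored as toxicity; % is scaled to controls: 0 for no effect and ±100 for the full control effect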
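Quantitative HTS format, 1536 wells, 200 cells/uL seeded. Compounds: 23 nL, 24 h, 37 °C. Detection: luciferase reagent, luminescence at 12 min RT; decreased signal taken as cytotoxic.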
GLP1R inv ag – GLP-1 receptor (human) inverse agonism | P43220 | HEK293 GLP-1R CRE-luciferase, luminescence, 24 h; GLP-1R form is constitutively active | Potency, µM (titrated, usually from 38.3 µM), for the others: top-dose activity change, negative = inhibition, most hits filed as inhibitors | 410,000 compounds, 1.6% hits; also: % is scaled to controls: 0 for no effect and ±100 for the full control effect; nearly all actives have a fitted effect of over 55% in size
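Seeding at 200 cells/uL, 12 h culture, 24 hr compound treatment, then luciferase reagent and a luminescence read; cells are HEK293 stably expressing a constitutively active GLP-1R plus cAMP-responsive luciferase.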
* = called active by the depositor; ? = inconclusive; nt = no result shown; ! = a repeat was not active. Calls follow the shape of the dose curve; as a rule, active = well fitted curve in the direction sought with a large enough effect; inconclusive = small, poorly fitted or top-dose-only effect, or another doubt; inactive = no such curve, though single readings can be large; an effect the other way counts as inactive or inconclusive. Potency is read from the fitted curve at half-maximal effect.

SMILES	GLP1R ag	HEK293 tox	GLP1R inv ag
Cc1ccccc1C(=O)NCC(=O)NC1CC1	1%	-9%	3%
CCN1CCN(C(c2cccnc2)c2c(NC(=O)c3ccco3)sc(C)c2C)CC1 (stereo not given)	2%	-11%	?
c1ccc2c(c1)oc1c(-c3ccc4nccn4c3)cccc12	29%	-17%	-16%
COCCn1nnnc1C(c1cc2ccc(OC)cc2[nH]c1=O)N1CCN(C2CCCCC2)CC1 (stereo not given)	-10%	-21%	0%
COc1ccccc1CNC(=O)CN1C(=O)NC2(CCCCCC2)C1=O	3%	5%	4%
COC(=O)c1c(NC(=O)COc2cccc(C(F)(F)F)c2)sc2c1CCCC2	nt	5%	7%
Cc1ccc(C)c(SCC(=O)OC/C(O)=C(\C#N)c2nc3ccccc3[nH]2)c1	-1%	?	?
CCOC(=O)c1sc(NC(C)=O)cc1C	2%	-14%	36%
O=S(=O)(NCC(c1ccc2c(c1)OCO2)N1CCOCC1)c1ccc(Br)cc1 (stereo not given)	9%	-3%	?
C/C(=N\Nc1ccc(F)cc1F)c1ccc(Br)s1	15%	2%	13µM*
COc1cccc(CNC(=O)[C@@H]2CCCN2C(=O)[C@H]2CCCCN2C(=O)c2cccs2)c1	-8%	4%	14%
Cc1cccc(-n2c(C)c(-c3ccccc3)[nH]c2=S)c1	-3%	-6%	?
COc1ccc(-c2onc(C)c2C)cc1S(=O)(=O)Nc1ccc(OC(F)(F)F)cc1	nt	-5%	13µM*
CC(C)C(NC(=O)C(CC(=O)O)NC(=O)C(CCCCN)NC(=O)C(N)CCCN=C(N)N)C(=O)NC(Cc1ccc(O)cc1)C(=O)O (stereo not given)	-1%	nt	nt
CC(C)NC(=O)Nc1ccc2c(c1)C(=O)N([C@H](C)CO)C[C@H](C)[C@@H](CN(C)S(=O)(=O)c1cn(C)cn1)O2	19%	-8%	6%
CCN1CCCC1CNC(=O)c1ccc(Sc2ccccc2Cl)c([N+](=O)[O-])c1 (stereo not given)	7%	-28%	3.2µM*
COc1cc(NC(=O)Cn2ccn(-c3cc(C)cc(C)c3)c(=O)c2=O)cc(OC)c1	nt	4%	-2%
COc1ccc(CC2(CO)CCN(CC3=Cc4cc(Cl)ccc4OC3)CC2)cc1	16%	?	2.8µM*
COc1ccccc1NS(=O)(=O)c1ccc(C)c(NC(=O)NC2CCCCC2)c1	5%	-8%	11µM*
CC1=C(C(=O)OCc2ccc(C)cc2)C(c2ccccc2C(F)(F)F)CC(=O)N1 (stereo not given)	1%	6%	-8%
CCOc1ccc(-c2nc3c(s2)CCc2onc(-c4ccc(OC)cc4)c2-3)cc1	-1%	1%	11%
NC(Cc1c[nH]c2ccccc12)C(=O)NCc1ccccc1 (stereo not given)	-5%	-5%	-25%
CCOC(=O)c1c(-c2ccc(C)cc2)csc1NC(=O)c1cc(=O)c2cc(Cl)ccc2o1	nt	-12%	-2%
CCCCN(CCCC)/C(N)=N/c1nc(C)cc(C)n1	3%	?	4µM*
Cc1cccc(-c2nc3nc(C)cc(NC(C)c4ccccc4)n3n2)c1 (stereo not given)	29%	1%	-15%
SMILES	GLP1R ag	HEK293 tox	GLP1R inv ag
CCN(CC)CCNC(=O)CCc1c(C)nc2c(c(C)nn2-c2ccc(C)cc2)c1C	0%	?	1.6µM*
O=C(Nc1ccccc1C(F)(F)F)c1ccc(CN2CCC(Cc3ccccc3)CC2)cc1	-2%	?	8.9µM*
O=C(CSc1ncccn1)N1CCCCCC1	0%	-6%	14%
CCC(C)NC(=O)CSc1nc2n[nH]c(C)c2c(=N)n1-c1ccc(C)c(Cl)c1 (stereo not given)	nt	-13%	-7%
O=C(/C=C/c1cn(-c2ccccc2)nc1-c1cccc(Cl)c1)N1CCN(c2ccccn2)CC1	2%	-9%	7.1µM*
CN(C)c1cccc(NC(=O)c2ccco2)c1	6%	2%	50%
CCOC(=O)c1c(S(=O)(=O)NCC(=O)N(C)c2ccc(C)cc2)c(C)n(C)c1C	nt	-2%	3%
Cc1ccc(NC2=C(N3CCOCC3)C(=O)c3ccccc3C2=O)cc1	13%	10µM*	-13%
Cc1nn(-c2ccccn2)c2nc(-c3cccs3)cc(C(=O)NCc3ccco3)c12	1%	14%	?
CC1CCCCC1NC(=O)CCn1ccc2cc(S(=O)(=O)N3CCCC3)ccc21 (stereo not given)	7%	-3%	-25%
CCN(CC)c1ccc(NC(=O)CN2CCN(CC(=O)Nc3ccc(F)cc3)CC2)cc1	-2%	-5%	13µM*
CCc1nc2c(OCc3ccccc3C)cccn2c1N(C)C(=O)CC(C)C	-1%	-3%	?
O=C1NC(=O)[C@@]2(CCOc3ccc(F)cc32)N1	9%	nt	nt
O=C(NNC1=C(C(=O)C(F)(F)F)CCC1)c1cccc(Cl)c1	1%	?	2.8µM*
N#Cc1ccccc1Cn1c(=O)n(-c2cccc(C(F)(F)F)c2)c(=O)c2sccc21	nt	-4%	-7%
COc1ccc2[nH]c3c4c(ccc3c2c1)C(=O)C=CC4=O	11%	7.9µM*	?
[NH-]c1ncnc2c1N=C[N+]2=CC=CCO	7%	-10%	0%
COc1ccc(-c2nc(-c3ccccc3)c(-c3cc([N+](=O)[O-])ccc3C)[nH]2)cc1OC	5%	-4%	5.6µM*
Cc1ccc(N(CC(=O)N2CCN(c3cc(C)ccc3C)CC2)S(=O)(=O)c2c(C)nn(C)c2C)cc1	-5%	-23%	?
COc1ccc(OC(C)C(=O)NCCC2=CCCCC2)cc1 (stereo not given)	25%	-6%	11µM*
O=C(Nc1ccc(Oc2cccc(C(F)(F)F)c2)nc1)c1ccco1	7%	12%	?
CCOc1ccc(C2c3[nH]c4ccccc4c3CCN2C(=O)Cc2cccc(OCC)c2OCC)cc1 (stereo not given)	nt	-9%	6.3µM*
CN1/C(=C\C(=S)Nc2ccccc2)C(C)(C)c2ccccc21	12%	?	11µM*
C=CCN(c1ccccc1)S(=O)(=O)c1ccc2c(c1)NC(=O)C(C)C(=O)N2 (stereo not given)	-3%	2%	5%
COc1cc(OC)nc(-n2ncc(Br)c(Br)c2=O)n1	-5%	3.2µM*	?
SMILES	GLP1R ag	HEK293 tox	GLP1R inv ag
NC(c1csc(Nc2ccccn2)n1)C1CCCCC1 (stereo not given)	2%	1%	?
CCCCN(C(=O)c1ccc(Cl)cc1)C1CC2CCC(C1)N2C (stereo not given)	-1%	-15%	?
CCCCOc1ccc(C(=O)NCCS(=O)(=O)N2CCN(c3ccccc3OC)CC2)cc1	nt	1%	10µM*
CCC1=Nc2cc(C(=O)NCc3ccco3)ccc2Sc2ccccc21	-5%	?	?
CCOc1cc(CNC2CCCC2)cc(Cl)c1OCc1ccc(F)cc1	-1%	-13%	?
COc1cc(-c2nnc(COC(=O)c3ccc([N+](=O)[O-])o3)o2)cc(OC)c1OC	13%	5%	1%
CCc1nn(CC(=O)NCCC(C)C)c(=O)c2cc3occc3n12	nt	4%	12%
